Bioassay records deposited in PubChem by National Center for Advancing Translational Sciences (NCATS).
An excerpt weighted towards active compounds, which were near 8.9% of everything screened.
KB-V1 MDR tox: kills drug-selected multidrug resistant KB-V1 cells | KB-V1 MDR cells viability, CellTiter-Glo, 72 h | Potency, µM (top dose mostly 46.1 µM), actives largely listed as cytotoxic | hit rate 3.4% among 400,000; also: nearly all actives have a fitted effect of over 60% in size
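Compound-treated KB-V1 multidrug-resistant cells, 72 h, 37 degrees C; viability by CellTiter-Glo. Fitted qHTS curves give the values.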
DRD3 antagonist: antagonists of human D3 dopamine receptor. hit rate 2.5% among 360,000. D3R cells, DiscoveRx beta-arrestin luminescence, antagonist mode; hits give low values. AID 652054. max response, negative = inhibition, %; in the data active = max response below about -50%; inconclusive = no clear call, values can overlap the other calls
Target sequence (P35462 whole entry, looked up): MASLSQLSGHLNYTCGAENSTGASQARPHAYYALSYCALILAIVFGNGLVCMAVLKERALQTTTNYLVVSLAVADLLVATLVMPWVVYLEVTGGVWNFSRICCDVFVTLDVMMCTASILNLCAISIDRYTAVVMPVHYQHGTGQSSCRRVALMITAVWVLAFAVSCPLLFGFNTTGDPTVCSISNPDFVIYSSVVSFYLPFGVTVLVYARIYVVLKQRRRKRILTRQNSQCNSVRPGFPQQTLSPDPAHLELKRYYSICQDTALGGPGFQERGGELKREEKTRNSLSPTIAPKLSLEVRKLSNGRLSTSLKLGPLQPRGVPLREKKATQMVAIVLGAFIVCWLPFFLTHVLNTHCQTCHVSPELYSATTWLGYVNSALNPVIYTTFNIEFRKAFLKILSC
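Cells plated overnight at 1500 cells/well, then exposed to library compounds with dopamine controls for 90 minutes at 37 degrees C. DiscoveRx reagent added for 30–60 minutes at room temperature; luminescence read, quantitative HTS format.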
DRD3 agonist: activates the human D3 dopamine receptor; max activation, %; D3R DiscoveRx beta-arrestin cells, luminescence, 90 min; AID 652048; hit rate 0.58% among 410,000; P35462; in the data active = max activation above about 30%
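Agonist mode: compounds and dopamine controls were applied to plated cells for 90 min at 37 degrees C after an overnight attachment at 1500 cells/well. Luminescent read-out followed 30 - 60 minutes at room temperature with DiscoveRx detection reagent.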
KB-3-1 tox: kills parental KB-3-1 adenocarcinoma cells | KB-3-1 viability, CellTiter-Glo ATP luminescence, 72 h | Potency, µM (series often up to 46.1 µM), hits mostly cytotoxic | hit rate 1.4% among 400,000; also: nearly all actives have a fitted effect of over 60% in size
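Parental KB-3-1 adenocarcinoma cells in phenol-red-free DMEM with 10% FBS were pin-treated with compounds at several concentrations, incubated 72 h at 37 °C, and viability read by CellTiter-Glo luminescence; concentration-effect curves were fitted after normalization.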
SW480 rerep: induces DNA re-replication in SW480 colon adenocarcinoma cells | hit rate 1.8% among 340,000 | SW480 DNA re-replication, Hoechst DNA content imaging, 48 h | Potency, µM (series often up to 46.1 µM), hits mostly activators | AID 624297; also: nearly all actives have a fitted effect of over 55% in size
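Quantitative HTS format with DMSO vehicle controls; 48 hr drug incubation at 37 C, then 40 min Hoechst staining and scanning imager measurement at 405 nm excitation.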
MCF10A rerep: induces DNA re-replication in MCF 10a normal breast cells. Potency, µM (highest dose often 46.1 µM), most hits filed as activators. MCF 10A DNA re-replication, Hoechst nuclear intensity, 48 h. hit rate 2.9% among 350,000; also: nearly all actives have a fitted effect of over 50% in size
Large screens that a line does not name were inactive. Unless noted, calls follow the shape of the dose curve; as a rule, active = well fitted curve in the direction sought with a large enough effect; inconclusive = small, poorly fitted or top-dose-only effect, or another doubt; inactive = no such curve, though single readings can be large; an effect the other way counts as inactive or inconclusive.

COc1cc2cc(C(=O)Nc3ccc4c(c3)OCCO4)[nH]c2cc1OC	none
Cc1cc(C)c(Cn2c(=O)n(-c3ccccc3Cl)c(=O)c3c(C)c(C(=O)N(C)C)sc32)c(C)c1	none (no result: DRD3 antagonist, SW480 rerep, MCF10A rerep)
O=c1c(N2CCN(c3cccc(C(F)(F)F)c3)CC2)csc2ccccc12	none (no result: DRD3 antagonist, SW480 rerep, MCF10A rerep)
CCN(CC)CCNc1nc2cc(OC)c(OC)cc2c2nc(-c3ccccc3)nn12	KB-V1 MDR tox 9.2µM, KB-3-1 tox 16µM
CCOC(=O)c1c2c(c(=S)n(-c3ccccc3)c1N)CCC2	KB-V1 MDR tox 21µM, SW480 rerep inconclusive, MCF10A rerep inconclusive
COc1ccc(C2c3sc(=O)[nH]c3SC3C(=O)N(c4ccccc4)C(=O)C32)cc1 (configuration not stated)	none
Cc1ccc(Cl)cc1N1CCN(C(=O)Cn2nc(C)n3c(cc4sccc43)c2=O)CC1	none (no result: DRD3 antagonist, SW480 rerep, MCF10A rerep)
O=C(c1cnc2ccc3ccccc3c2c1)c1cc(F)ccc1O	KB-V1 MDR tox 3.7µM, KB-3-1 tox inconclusive, SW480 rerep 3.7µM, MCF10A rerep inconclusive
c1ccc(C[n+]2csc3ccccc32)cc1	SW480 rerep inconclusive, MCF10A rerep 23µM
CCOC(=O)c1sc(NC(=O)CSc2nnc(Cc3ccccc3)o2)c(C#N)c1C	KB-V1 MDR tox inconclusive
COc1ccccc1N(C(=O)Cn1nnc(-c2ccc(C)o2)n1)C(C(=O)NC1CCCC1)c1ccncc1 (configuration not stated)	DRD3 antagonist -53.1, KB-3-1 tox inconclusive
COc1cccc(-c2sc3ccc(OC)cc3c2-c2ccc(OCCN(C)C)cc2)c1	KB-V1 MDR tox inconclusive, DRD3 antagonist -78.6, KB-3-1 tox inconclusive, MCF10A rerep inconclusive
COc1cccc(CN(C)C(=O)CSc2nc3ccccc3[nH]2)c1OC	KB-V1 MDR tox 16µM
CCOc1ccc(CCNC(=O)CN2C(=O)COc3ccc(S(=O)(=O)N4CCC(C)CC4)cc32)cc1	KB-V1 MDR tox inconclusive, KB-3-1 tox inconclusive (no result: DRD3 antagonist, SW480 rerep, MCF10A rerep)
CCSC1=NC(C)(C)C=C(/C=C/c2ccc(Cl)cc2Cl)N1	KB-V1 MDR tox inconclusive, SW480 rerep inconclusive, MCF10A rerep inconclusive
COCCOC(=O)c1c(C)nc(SCC(=O)Nc2cccc3ccccc23)c(C#N)c1-c1ccco1	KB-V1 MDR tox inconclusive, DRD3 antagonist -65
CCc1ccc2oc(C(=O)Nc3ccccc3OC)cc(=O)c2c1	none (no result: DRD3 antagonist, SW480 rerep, MCF10A rerep)
CSc1nc(N)nc(SCC(=O)Nc2cccc(F)c2)c1C#N	KB-V1 MDR tox 2.3µM, KB-3-1 tox inconclusive, SW480 rerep inconclusive, MCF10A rerep inconclusive
Cc1cc(C)c2c(=O)cc(CSc3nnc(-c4ccccc4)n3C)[nH]c2c1	none (no result: DRD3 antagonist, SW480 rerep, MCF10A rerep)
O=S(=O)(Nc1ccc2c(c1)OCCO2)c1ccc(F)cc1	none
O=C(NCc1ccccc1Cl)c1nnc(Cc2cccc(F)c2)o1	none (no result: DRD3 antagonist, SW480 rerep, MCF10A rerep)
FC(F)(F)Oc1ccccc1C(c1nnnn1Cc1ccccc1)N1CCN(C/C=C/c2ccccc2)CC1 (configuration not stated)	KB-V1 MDR tox inconclusive, DRD3 antagonist -66 (no result: SW480 rerep, MCF10A rerep)
CCN(CC)CCn1c(NC(=O)c2ccc(C)cc2)nc2ccccc21	KB-V1 MDR tox inconclusive, DRD3 antagonist -50.1, KB-3-1 tox inconclusive
CCN(Cc1ccccc1)C(=O)c1cc2c(=O)[nH]c3ccc(C)cc3c2s1	none (no result: DRD3 antagonist, SW480 rerep, MCF10A rerep)
O=C(NCC1CCCO1)C(c1cccs1)N(Cc1ccccc1)C(=O)c1ccc(-c2ccccc2)[nH]1 (configuration not stated)	KB-V1 MDR tox 3.7µM
Cc1oc2ncnc(N3CCCCC3)c2c1C(=O)NCC1CCN(Cc2cccc(F)c2)CC1	none (no result: DRD3 antagonist, SW480 rerep, MCF10A rerep)
Cc1ccc(C2CC(c3ccccc3)=NN2C(=S)Nc2ccccc2)o1 (configuration not stated)	KB-V1 MDR tox 5.17µM, DRD3 antagonist -51.1, KB-3-1 tox 5.8µM, SW480 rerep 11.6µM, MCF10A rerep 5.17µM
COc1ccc(-n2nc(C(=O)Nc3cc(OC)c(OC)c(OC)c3)c(=O)n(C)c2=O)cc1	none (no result: KB-V1 MDR tox, DRD3 antagonist, KB-3-1 tox, SW480 rerep, MCF10A rerep)
CCN(CC)CCOc1ccc(/C(=C(\Cl)c2ccccc2)c2ccccc2)cc1	DRD3 antagonist -65, KB-3-1 tox inconclusive, MCF10A rerep 5.2µM (no result: DRD3 agonist)
O=C(CCn1cnc(-c2ccccc2)c1-c1ccccc1)N/N=C/c1ccccc1O	KB-3-1 tox inconclusive, SW480 rerep 9.2µM, MCF10A rerep 4.6µM
COc1ccccc1/C=C/C=N/N1CCN(Cc2ccc(Cl)cc2)CC1	DRD3 antagonist inconclusive, MCF10A rerep inconclusive
CCC(=O)N(CCC(c1ccccc1)c1ccco1)Cc1cccs1 (configuration not stated)	KB-V1 MDR tox inconclusive, MCF10A rerep 11.2µM
Brc1cccc(OCCCCN2CCCCC2)c1	DRD3 antagonist -92, MCF10A rerep inconclusive
CCC(C)NCCOCCSc1ccc(Cl)cc1 (configuration not stated)	DRD3 antagonist -78
Cc1ccc([N+](=O)[O-])cc1S(=O)(=O)NCCc1c(C)[nH]c2c(C)cccc12	none
O=C(NCC1CCCO1)c1cc(-c2ccccc2)on1 (configuration not stated)	KB-V1 MDR tox 21µM
CC1CN(C(=O)N2CCC(C(=O)NCCCc3ccccc3)CC2)c2ccccc2O1 (configuration not stated)	none (no result: DRD3 antagonist, SW480 rerep, MCF10A rerep)
CC(C)(C)S(=O)(=O)N1Cc2cc(=O)n(Cc3ccccc3)c(CCO)c2[C@H]1CCO	none
Cc1cnn(CCC(=O)NNC(=S)Nc2ccc(F)cc2)c1	DRD3 antagonist inconclusive
Cc1cc(/C=N/NC(N)=S)c(C)n1-c1ccc(Cl)c(Cl)c1	DRD3 antagonist inconclusive, SW480 rerep 18.4µM, MCF10A rerep 25.9µM
C=CCNc1nc(NCCOc2ccccc2Cl)c2sc(-c3ccccc3)cc2n1	KB-V1 MDR tox inconclusive, DRD3 antagonist -66.5, KB-3-1 tox inconclusive (no result: SW480 rerep, MCF10A rerep)
CCOC(=O)c1sc(N(Cc2ccccc2)C(=O)COC(=O)c2ccc(O)cc2)nc1C	SW480 rerep inconclusive, MCF10A rerep 9.2µM
Cc1cnn(CCC(=O)NNC(=S)Nc2cccc(Cl)c2)c1	SW480 rerep 6.51µM
COC(=O)C1=C(C)NC(=O)C1(NC(=O)c1cc(OC)c(OC)c(OC)c1)C(F)(F)F (configuration not stated)	none (no result: DRD3 antagonist, SW480 rerep, MCF10A rerep)
COc1ccc(NC(=O)C2CC(=O)N(c3ccccc3F)C2)cc1S(=O)(=O)N1CCCCC1 (configuration not stated)	none (no result: SW480 rerep, MCF10A rerep)
Cc1onc(-c2c(F)cccc2Cl)c1C(=O)NCC1COc2ccccc2O1 (configuration not stated)	none
Cn1c(C(=O)OCC(=O)NCc2ccc(F)cc2)cc2occc21	MCF10A rerep 2.9µM
CCCCOC(=O)n1c(SCC(=O)N(C)C)nc2ccccc21	KB-V1 MDR tox 16µM
Cc1ccc(S(=O)(=O)N2CCCC(c3nc4c(nnn4Cc4ccc(OC(F)(F)F)cc4)c(=O)[nH]3)C2)cc1 (configuration not stated)	none (no result: DRD3 antagonist, SW480 rerep, MCF10A rerep)
